# Reference: PubChem BioAssay (Tox21)
# Results filed as inconclusive are left out. Values without a mark were called inactive. Calls come from the whole dose curve; as a rule, active = well fitted inhibition curve with a large enough effect in the repeat runs; inconclusive = weak or mixed curves, or effect the other way; inactive = no such curve, though single readings can be large or run the other way.
# Target: Nuclear receptor ROR-gamma (Homo sapiens) (UniProt P51449)
# Assay: qHTS assay to identify small molecule antagonists of the retinoid-related orphan receptor gamma (ROR-gamma) signaling pathway (AID 1159521; note: top concentration of the series differs between compounds; nearly all actives have a fitted effect of over 50% in size)
# Details: Tet-on RORgamma CHO cells, RORE-luciferase, 16 h; series mostly up to 92.4 µM; activity change, negative = inhibition: at the top concentration
# From the text: U.S. Tox21 Program National Center for Advancing Translational Sciences [NCATS] NIH Chemical Genomics Center [NCGC] U.S. Environmental Protection Agency [EPA] National Institutes of Environmental Health Sciences [NIEHS] National Toxicology Program [NTP] U.S. Food and Drug Administration [FDA] Tox21 Assay Overview: Nuclear steroid hormone receptors are involved in many biological processes including inflammatory responses, cell proliferation, and apoptosis. Environmental factors or compounds disrupting these nuclear receptor pathways and gene expression may promote susceptibility to immunotoxicants and autoimmune diseases. One important group of these expression factors are the retinoid-related orphan receptors. To assess compounds that may interfere with the retinoid-related orphan receptor gamma (ROR-gamma) transcription factor, a cell-based luciferase assay was used. The CHO cell-based assay utilizes a TET-inducible ROR expression factor and ROR response element-LUC reporter gene. Reporter gene activity was induced using Doxycycline Hyclate and measured after 16 hr incubation. Tet-on ROR gamma CHO cells were used to screen against the Tox21 10K compound library for ROR gamma antagonists by quantification of decreased reporter gene activity in terms of decreased luminescence.
# Tox21 Assay Protocol Summary: Tet-on ROR gamma CHO cells were dispensed at 1,000 cells in 4 uL of culture medium per well into white wall/solid bottom 1536-well plates using a Multidrop Combi (Thermo Scientific, Waltham, MA) dispenser. Following incubation at 37 C and 5% CO2 for 4 hr, 23 nL of compounds dissolved in DMSO, positive controls or DMSO only were transferred by a Pintool station (Kalypsys, San Diego, CA) and after 2 hr incubation at 37 C, one ul of 1 uM (final concentration) of Doxycycline Hyclate was added to all the wells by using a Flying Reagent Dispenser (FRD) (Aurora Discovery, San Diego, CA). After 16 hr incubation at 37 C and 5% CO2, 5 uL of ONE-Glo reagent (Promega Corporation, Madison, WI) was added to each assay plate using FRD. After 30 min incubation at room temperature, luminescence was quantified on a ViewLux plate reader (Perkin Elmer, Waltham, MA).
# % is set by controls: 0 for no effect and ±100 for the full control effect.
row,Structure (SMILES),"activity change, negative = inhibition"
1,CC(C)C(=O)Nc1cccc(C(F)(F)F)c1,43.4% [at 42.5 µM]
2,C=C(C)C(=O)OC,7.43%
3,C=C(C)C(=O)OCCCCCCOC(=O)C(=C)C,-0.0267%
4,C[C@H](CCC(=O)O)[C@H]1CC[C@H]2[C@@H]3[C@H](O)C[C@@H]4C[C@H](O)CC[C@]4(C)[C@H]3C[C@H](O)[C@]12C,-9.34% [at 42.5 µM]
5,O=P(O)(O)OCC(O)CO (stereo not given),-6.46% [at 42.5 µM]
6,CCNC(=O)/C=C/c1cccc(Br)c1,56.6% [at 42.5 µM]
7,CCC(=O)OCCC(C)CCC=C(C)C (stereo not given),-0.354%
8,C=C(C)C(=O)OC1CC(C)CC(C)(C)C1 (stereo not given),0.93%
9,CCOC(=O)OCC/C(SC(=O)OCC)=C(\C)N(C=O)Cc1cnc(C)nc1N,-0.565% [at 42.5 µM]
10,COC(=O)CCC(=O)O,15.9%
11,O=C(CN1CCN(Cc2ccc3c(c2)OCO3)CC1)N1c2ccccc2Sc2ccccc21,-19% [at 42.5 µM]
12,Cc1ccc2c(c1)c1c3n2CCNC3CCC1 (stereo not given),-16.5% [at 42.5 µM]
13,Cc1ccccc1N1CCN(CCc2nnc3n2CCCC3)CC1,21.3% [at 42.5 µM]
14,Cc1oc(=O)oc1CN1CCN(c2cc3c(cc2F)c(=O)c(C(=O)O)c2n3C(C)S2)CC1 (stereo not given),21.6% [at 42.5 µM]
15,NS(=O)(=O)c1cc2c(cc1Cl)NC(CC1CCCC1)NS2(=O)=O (stereo not given),-24.5% [at 42.5 µM]
16,COc1cc2c3cc1Oc1cc(ccc1O)C[C@@H]1c4c(cc(OC)c(O)c4Oc4ccc(cc4)C[C@@H]3N(C)CC2)CC[N+]1(C)C,-3.18% [at 42.5 µM]
17,CC(Cl)COP(=O)(OCC(C)Cl)OCC(C)Cl (stereo not given),-1.93%
18,CCC(CO)CO,1.63%
19,C=CCOc1cc(Cl)ccc1C(=O)NCCN(CC)CC,-10.7% [at 42.5 µM]
20,C=C[Si](C)(C)O[Si](C)(C)C=C,-1.76%

row,Structure (SMILES),"activity change, negative = inhibition"
1,CCN(CC)C(=O)C1CN2CCc3cc(OC)c(OC)cc3C2CC1OC(C)=O (stereo not given),-9.65% [at 42.5 µM]
2,Nc1cc(Cl)cc(S(=O)(=O)O)c1O,1.15%
3,O=c1cc(O)c(Cl)c[nH]1,-1.19% [at 42.5 µM]
4,CCCCOC(=O)[C@@H](C)Oc1ccc(Oc2ccc(C(F)(F)F)cn2)cc1,1.97%
5,Cc1nc2ccccc2c(=O)o1,67.2%
6,O=C(/C=C/c1ccccc1)NCCO,-7.31% [at 42.5 µM]
7,COc1cc2c(Nc3ccc(Br)cc3F)ncnc2cc1OCC1CCN(C)CC1,19.4% [at 42.5 µM]
8,CC(=O)c1ccc2c(c1)CCCC2,15%
9,O=C(O)c1ccc(OCCN2CCCCC2)cc1,25% [at 42.5 µM]
10,CCCCCC(=O)OCC,-2.99%
11,C=CCCCCCCCCCCC,-1.42% [at 8.39 µM]
12,CCCCCCCCCCCCC,-7.16%
13,CCCCC(CC)C(=O)OC(C)C (stereo not given),2.18%
14,COCC(=O)Nc1c(I)c(C(=O)NCC(O)CO)c(I)c(C(=O)N(C)CC(O)CO)c1I (stereo not given),-7.17% [at 42.5 µM]
15,C[N+](C)(C)CC(O)CCl (stereo not given),7.82%
16,OC(CCN1CCCCC1)(c1ccccc1)c1ccccc1,-13.8% [at 42.5 µM]
17,CC(C)(CO)[C@@H](O)C(=O)NCCCO,-12% [at 42.5 µM]
18,CCCCC/C=C/CC(=O)OC,-1%
19,O=[Si]=O,7.22%
20,COCCOCCOCCOC,7.33%
